According to the supplement of paper PMC12632987:
The full ranking holds about 2,300 sequences; the median of “median log2 fold change of GCK-ALFA target abundance (FLAG IP / Myc IP barcode read proportion)” is about 0.095, and the lowest 2% start at about -0.47. The entries come from a sample that favours the lowest values as a whole.

B1: LC3A_28_671 (protein)
chain: SALEEQLEKALAEAKKLAAKGEPGVIVIEVPGDATEEEIERLIKTLEEIAEILKDVKGSAIVIELDKDLKEEHRQRIIDAAERINEKYPNVTVIIAMEER
B2: LC3A_45_1922 (protein)
chain: MYEATLDLLVPKELAEEAYELIKKLLEELEKKRGPNFKVDYETLDASYEASKDEEDVYLEVKIYAPTEEEALDAAIEIEEELSKELGGKVASIISVKKVP
B3: LC3A_28_979 (protein)
chain: SALEKELAAKIAEAKKAAAAGEPAVITIKVSGDTNEEQLAKIIETLEEIAEILKDVKGSAIIIDIDRGVDPKHKQKLIDKGEEIEKKYPNVTVIFALEEE
B4: LC3A_36_1337 (protein)
chain: MVVIVLSAASEEVRAAEEAHYRAKGATVFAVAVEDLDEATKEEILAVVKAAGPDADIIIVAVAETEEGLAKVLKKASELADYIEEETGRTVIIEVDLVEK
B5: LC3A_141_370 (protein)
chain: KTVTFTKTFTNSSLDEVIAGMEELEKEVLAAHEKLGGGKVKVTVTVTIKNSKTGETKVIKEEFEADKETLEMIMEGVLIEAASARLTENANITVTVTLEA
B6: LC3A_28_1047 (protein)
chain: SELEENAEKAIAEARKQLEQGEEAVVTLKVPDMPTEEAVRIFRETLERLIALSKEYGGKKISVVVDFDGDQETFDAIVDIAEEAEKADPNLTVIVALSEE
B7: LC3A_28_815 (protein)
chain: MTAEEIIKQIREQAEKGKQSDEMVLIEVKISGTITEEEAKEIMEVIREESAELAKDRPVAVLIDLEAPISQEVIDLIADMAEEIEKELPNVSVIIALPEE
B8: LC3A_free_8_2554 (protein)
chain: ISEEQKAKISEVLDKAEEEIVKKAKEMGVSEEEINELEALMGFLLQDVLDALEEGPEAALKAFEEESKLIVEYAKELGEELAKEVKKVLEEAKKEIEKIL
B9: LC3A_28_1007 (protein)
chain: MSLIEKTKEEIKKALEQAEKGEDAFLEIEIPSTATKEEVEEVLKLIEEAAKEVSKLEGVKLYVVIDDSGSPEIHDLVVDRADEIEEKYPNVSVIIAYDDK
B10: LC3A_free_46_2383 (protein)
chain: YKAEIDIDFGAMDKETAEKIAEEIKKAAEEISKKYGVKVEVEVEIIEDEDGNYYLRVKITIEGEDKEKVEEAVNELIEKIDEIAEKANVSYIISVEFIDE
B11: LC3A_132_254 (protein)
chain: SEELLEKALKELKELLDKIVADLKAGKDPWPTINKLYELALKYAEKLSLEETEKLAEESEKYAEELFAKELDPNDEEARRTLDIVEMLLESVLIEKELRS
B12: LC3A_132_255 (protein)
chain: SKELLEKALKELKEILDKIVELLQAGKDPWPAVKELEEKAEEYAEKLSLEETEELVKESEKYAEELFAARLDPNNEEARRVLDHIEMLFESVLIEKELKS
B13: LC3A_132_253 (protein)
chain: SKELLEKALKELKEILDKIVELLQAGKDPWPAIKELYEKALEYAKKLSLEETEKLAEEVEAYAEKLFAERLDPNNEEARRALEHIEMLLESVLIEKELRS
B14: LC3A_28_1225 (protein)
chain: AAVDAEIAAARAAMAAAAAAGEEATITVKITGKTTLADVKRLMEALRAIVAEHAHLPRISIIIDLSGKVTQEQIDAAAEGGERIEKEFPNVTVILALDEN
B15: LC3A_28_983 (protein)
chain: MDPREQVEELIKKAKEAAAKGEATVFTITVTSTATEEDIELITEGLKEIAEILKDVKGSAIIVDVESGVPEEYIDKIAETMEEIEKANPNVTTIIALDED
B16: LC3A_free_8_2473 (protein)
chain: SVQELVDQITALLDELEEKVREKAKELGVDELDILELELEIGSLIADLISASDGTIEEVKEIAEEGLEEIEELAKELSEEIAEIVRETREKILALLEAAE
B17: LC3A_free_0_2120 (protein)
chain: KKTVVEVVIILDDSTSEEKAKEIHEKLKEEAEKLAKENGGELKSSLSKSDGSYIITLEITFDTEDIDLALEVERKLVEIAEKILKEANVEATIYSSVYLE
B18: LC3A_free_39_2213 (protein)
chain: SEEELEELLKKVAEESGLDYEYIKKKIEEIQKVAGLSLEQMKKIVEAILEAVKEGANAEEILERILALAKELKAAGKSPEEIAKALLEEVEDYRNLIPLD
B19: LC3A_free_39_2211 (protein)
chain: SEEELEELLKKVAEESGLDYEYIRERVEEIRRVAGLSLEQMLELVKAILEAVREGADAEEILEEVLALAKELVAAGKSPEEIAEALLEEVEDFRNLIPLD

What follows are binders tested against MAP1LC3A, Q9H492 (assay: median log2 fold change of GCK-ALFA target abundance (FLAG IP / Myc IP barcode read proportion) (log2 ratio); each designed protein is fused to an ALFA-tag nanobody in HEK293 cells to bring the named protein to FLAG-tagged glucokinase (GCK); Myc marks an untargeted standard; higher = target protein stabilised (more abundant)). Details: target protein: 3xFLAG-MCP-GCK-ALFA reporter; HEK293 landing pad (RPLP).
Procedure, shortened: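 The readout is target abundance, the per-binder median log2 ratio of FLAG to Myc barcode read proportions. It came from HEK293 landing-pad cells carrying a recombined ALFA-nanobody-fused binder library, induced with 2 μg mL^−1 doxycycline and transfected with a plasmid for a FLAG-tagged target and a Myc-tagged standard. After 48 h, lysates were immunoprecipitated with anti-FLAG and anti-Myc, and circular RNA barcodes were reverse transcribed, amplified and sequenced. Each barcode needed a proportion of at least 10^−7 in both replicates and each binder at least 3 barcodes per replicate, a pseudocount of 10^−6 was added, and the replicates were pooled.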

| Binder | median log2 fold change |
| --- | --- |
| B1 | 0.0757 |
| B2 | -0.405 |
| B3 | -0.00812 |
| B4 | 0.15 |
| B5 | -0.474 |
| B6 | -0.153 |
| B7 | -0.179 |
| B8 | -0.0712 |
| B9 | -0.353 |
| B10 | 0.115 |
| B11 | -0.669 |
| B12 | 0.276 |
| B13 | 0.0444 |
| B14 | 0.191 |
| B15 | -0.2 |
| B16 | -0.379 |
| B17 | -0.12 |
| B18 | 0.203 |
| B19 | -0.819 |
